Data on 11 compounds can be found in PubChem BioAssay (NCATS).

Assay [1] can be described thus: Quantitative High-Throughput drug screen in 47 multiple myeloma cell lines against the NCATS MIPE library collection: Delta47_JCRB cell viability assay (AID 1918925; further: nearly all actives have a fitted effect of over 45% in size). The method in brief: (§1)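 Primary qHTS used for cherry-picking: cells at 500/well, library compounds for 48 h (37C, 5% CO2), luminescent ATP assay.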
Assay [2] is described as follows: Quantitative High-Throughput drug screen in 47 multiple myeloma cell lines against the NCATS MIPE library collection: EJM_DSMZ cell viability assay (AID 1918926; further: nearly all actives have a fitted effect of over 30% in size). The procedure, abridged: as §1
Assay [3] in a line: Quantitative High-Throughput drug screen in 47 multiple myeloma cell lines against the NCATS MIPE library collection: ARP1_JJKsccF8 cell viability assay (AID 1918928; further: nearly all actives have a fitted effect of over 40% in size). The method in brief: (§2)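 Myeloma cells, 500 per well, were exposed to MIPE 4.0 drugs by pin transfer for 48 h at 37 °C, 5% CO2. Viability was read as ATP luminescence with CellTiter-Glo, normalised to DMSO-only (100%) and medium-only (0%) wells.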

The nature of assay [4]: Quantitative High-Throughput drug screen in 47 multiple myeloma cell lines against the NCATS MIPE library collection: ARD_JJKsccE7 cell viability assay (AID 1918929). The method in brief:
as §1

A short description of assay [5]: Quantitative High-Throughput drug screen in 47 multiple myeloma cell lines against the NCATS MIPE library collection: KHM11_PLB cell viability assay (AID 1918962). Further: nearly all actives have a fitted effect of over 35% in size. The method in brief: (§3)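 Viability readout: CellTiter-Glo luminescence following 5 min room-temperature incubation with reagent. Prior exposure: 48 h, 37C, humidified 5% CO2, 500 cells per well.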
Assay [6] in a line: Quantitative High-Throughput drug screen in 47 multiple myeloma cell lines against the NCATS MIPE library collection: JIM3_ECACC cell viability assay (AID 1918963; further: nearly all actives have a fitted effect of over 35% in size). The procedure, abridged: as §3
Assay [7] in a line: Quantitative High-Throughput drug screen in 47 multiple myeloma cell lines against the NCATS MIPE library collection: H1112_PLB cell viability assay (AID 1918967; further: nearly all actives have a fitted effect of over 30% in size). The procedure, abridged:
as §1

Assay [8] in a line: Quantitative High-Throughput drug screen in 47 multiple myeloma cell lines against the NCATS MIPE library collection: AMO1_DSMZ cell viability assay (AID 1918927; further: nearly all actives have a fitted effect of over 30% in size). The method in brief:
as §1

Assay [9] can be described thus: Quantitative High-Throughput drug screen in 47 multiple myeloma cell lines against the NCATS MIPE library collection: Karpas620_DSMZ cell viability assay (AID 1918959). Further: nearly all actives have a fitted effect of over 30% in size. The procedure, abridged: as §3
Assay [10] is described as follows: Quantitative High-Throughput drug screen in 47 multiple myeloma cell lines against the NCATS MIPE library collection: KMM1_JCRB cell viability assay (AID 1918960). Further: nearly all actives have a fitted effect of over 30% in size. The procedure, abridged:
as §2

Assay [11] in a line: Quantitative High-Throughput drug screen in 47 multiple myeloma cell lines against the NCATS MIPE library collection: JIM1_ECACC cell viability assay (AID 1918964). The procedure, abridged: as §1
The nature of assay [12]: Quantitative High-Throughput drug screen in 47 multiple myeloma cell lines against the NCATS MIPE library collection: JJN3_DSMZ cell viability assay (AID 1918966; further: nearly all actives have a fitted effect of over 50% in size). The procedure, abridged: as §1
Assay [13] can be described thus: Quantitative High-Throughput drug screen in 47 multiple myeloma cell lines against the NCATS MIPE library collection: INA6_PLB cell viability assay (AID 1918965; further: nearly all actives have a fitted effect of over 55% in size). The method in brief:
(§4)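 Approved and investigational drugs from MIPE 4.0 were added by pin tool to 500 cells per well. After 48 hours at 37C, ATP-based CellTiter-Glo luminescence indicated remaining viability.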

Assay [14] can be described thus: Quantitative High-Throughput drug screen in 47 multiple myeloma cell lines against the NCATS MIPE library collection: Karpas417_ECACC cell viability assay (AID 1918961). The following applies: Karpas417 myeloma viability, CellTiter-Glo ATP luminescence, 48 h; viability (% of DMSO): at 45.8 µM (top of the series). The method in brief:
as §4
(Cellular ATP, detected with luciferase, serves as a proxy for viable cell number.)

Records with an inconclusive call do not appear. Calls of active or inactive are those of the source. The call rests on the fitted dose curve; in most records, active means well fitted curve in the direction sought with a large enough effect; inconclusive means small, poorly fitted or top-dose-only effect, or another doubt; inactive means no such curve, though single readings can be large; an effect the other way counts as inactive or inconclusive.
Potency means the concentration at half of the fitted maximal effect.

Take `CC(=O)OCC(=O)[C@@]12OC(C)(C)O[C@H]1C[C@H]1[C@@H]3C[C@H](F)C4=CC(=O)C=C[C@]4(C)[C@@]3(F)[C@@H](O)C[C@@]12C`: the Potency entry in [1], in [2], in assay [5], in assay [6] and in assay [7] was “inactive” each time. For the same compound, the Potency is 0.0264 µM (active) in assay [3] and 0.0148 µM (active) in assay [4].
Turning to `O=S(=O)(NCCNCC=Cc1ccc(Br)cc1)c1cccc2cnccc12`, the Potency in [1] was 14.8 µM (active); in assay [8], 16.6 µM (active); in [4] it was 10.5 µM (active); in assay [9] it was 20.9 µM (active); in assay [10], 14.8 µM (active); in assay [5], 9.35 µM (active). Moreover, the Potency is 16.6 µM (active) in [6], 4.18 µM (active) in [11], 16.6 µM (active) in assay [12] and 14.8 µM (active) in assay [7].
With `Cc1cc(CS(=O)(=O)c2ccccc2)cc(OCc2ccc(CN3CCC[C@H]3CO)cc2)c1`, the Potency in assay [1] is 14.8 µM (active); in assay [8], 14.8 µM (active); in [9], 14.8 µM (active); in [6] it was 20.9 µM (active); in assay [13] it was 18.7 µM (active); in [7] it was 16.6 µM (active). The Potency entry in [2] is “inactive”.
Turning to `Cc1nc(NC(=O)N2CCC[C@@H]2C(N)=O)sc1-c1csc(C(C)(C)C)n1`, the Potency in [1] is 3.32 µM (active); in assay [2], 8.33 µM (active); in [8], 5.26 µM (active); in assay [3], 6.62 µM (active); in assay [4] it was 0.372 µM (active); in assay [10], 1.05 µM (active). The Potency in [14] was 1.05 µM (active); in assay [5] it was 3.72 µM (active); in assay [6], 5.9 µM (active); in [11], 1.32 µM (active); in assay [13], 16.6 µM (active); in assay [12] it was 6.62 µM (active). The Potency in assay [7] was 2.09 µM (active).
For the compound `CN(CC=CC#CC(C)(C)C)Cc1cccc2ccccc12`, the Potency result in assay [1], in assay [8], in assay [3], in assay [9] and in assay [10] was “inactive” each time.
In the case of `OC[C@H]1O[C@@H](Oc2ccc(O)cc2)[C@H](O)[C@@H](O)[C@H]1O`, the Potency entry in assay [1], in [2], in [9], in assay [10] and in [5] was “inactive” throughout. For the same compound, in [6], the Potency was 10.5 µM (active).
Consider `COc1cc2nc(-c3cc(F)ccc3O)nc(N[C@@H]3CNC[C@@H]3C(C)(C)O)c2cc1OC`, for which the Potency in assay [1] was 2.64 µM (active); in assay [2], 11.8 µM (active); in [8], 6.62 µM (active); in assay [4] it was 6.62 µM (active); in [10], 4.18 µM (active); in [14] it was 0.118 µM (active). Moreover, the Potency in [5] was 0.0743 µM (active); in [11], 1.87 µM (active); in assay [13], 0.001 µM (active); in assay [12], 11.8 µM (active); in assay [7], 14.8 µM (active).
Take `C[C@@H]1[C@H](O)[C@@H](C)C=CC=CC=CC=CC=CC=CC=C[C@H](O[C@@H]2O[C@H](C)[C@H](O)[C@H](N)[C@@H]2O)C[C@@H]2O[C@](O)(C[C@@H](O)C[C@@H](O)[C@H](O)CC[C@@H](O)C[C@@H](O)CC(=O)O[C@H]1C)C[C@H](O)[C@@H]2C(=O)O`: the Potency result in assay [1], in assay [2] and in assay [9] was “inactive” throughout. Also, the Potency in [3] was 7.43 µM (active); in assay [6], 3.32 µM (active); in assay [7], 3.32 µM (active).
With `O=C(Nc1ncc(SCCN2CCCC2)s1)[C@]1(c2ccc(S(=O)(=O)C3CC3)cc2)C[C@@H]1C1CCCCC1`, the Potency in assay [1] is 14.8 µM (active); in assay [2], 18.7 µM (active); in assay [8], 8.33 µM (active); in [3] it was 26.4 µM (active); in assay [9], 8.33 µM (active); in [5] it was 16.6 µM (active). For the same compound, the Potency in [6] was 20.9 µM (active); in assay [11], 6.62 µM (active); in assay [13], 16.6 µM (active); in assay [12] it was 16.6 µM (active); in assay [7], 23.5 µM (active).
On to `CCNC(=O)CCCC=CC[C@@H]1[C@H](C=CC(O)CCc2ccccc2)[C@@H](O)C[C@@H]1O` (stereo partly specified), for which the Potency entry in assay [1], in [8], in assay [10], in assay [6], in assay [11] and in assay [13] was “inactive” in each case. In addition, the Potency result in assay [7] was “inactive”. Besides, the Potency in assay [3] was 10.5 µM (active).
For the compound `CC(=O)OCC(=O)[C@@]1(O)CC[C@H]2[C@@H]3CCC4=CC(=O)C=C[C@]4(C)[C@@H]3[C@@H](O)C[C@@]21C`, the Potency entry in [1], in assay [2], in assay [10], in [14], in [11] and in assay [7] was “inactive” each time. For the same compound, in assay [13], the Potency was 7.43 µM (active).
